# About 1,200 (0.92%) of roughly 130,000 compounds were called active.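 How the source made its calls: active means inhibition above the mean plus 3 SD, with well images judged a real hit on visual review (cut at about 60% in these data, passing the limit was not always enough); inconclusive means inhibition over the cutoff but images rejected on review; inactive means inhibition not above the cutoff.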 The sample as a whole holds a higher share of actives than the screen did.
# Assay: inhibitors of insulin promoter-driven GFP, primary screen, imaging, TRM-6 cells (human fetal islet line), eGFP reporter, cell count (AID 1273;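 on normalized cell count: cells exposed to compound for 48 h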)
# Settings: at 2 µM, reporter expression induced with tamoxifen; inhibition: stronger effect = higher value; normalized cell count: measured here: cell count, toxicity
SMILES,inhibition,normalized cell count [%]
Cc1cccc(Cn2c(N3CCN(c4ccccc4)CC3)nc3c2c(=O)n(C)c(=O)n3C)c1,-28.1% (inactive),82.7
COC(=O)c1nc(NC(=O)c2ccc(F)cc2)n[nH]1,28.6% (inactive),129
CC(=O)c1cccc(NC(=O)N2CCCC2C(=O)NCCc2ccccc2)c1 (stereo not drawn),82.1% (active),27.6
CC1CCN(CCC(=O)Nc2ccccc2)CC1,78.6% (active),39.9
CN(C)c1ccc(/C=N\S(=O)(=O)c2ccccc2)cc1,-39.5% (inactive),46.9
Cc1ccc(O)c(CCc2ccccc2)n1,91.9% (active),94.3
Cc1ccc(CNC(=O)CCNS(=O)(=O)c2ccc(Br)s2)cc1,37.5% (inactive),94.3
O=C(COC(=O)c1ccc(O)cc1)Nc1nccs1,16.7% (inactive),74.1
CCCN(CC(=O)Nc1ccc(OC)c(OC)c1)CC(=O)Nc1ccc(F)c(F)c1F,-25% (inactive),134
O=C(Nc1nnc(SCc2ccccc2)s1)c1ccco1,0% (inactive),86.4
Cn1c(N)c(C(=O)COC(=O)c2cnc(Cl)c(Cl)c2)c(=O)n(C)c1=O,-42.9% (inactive),106
COC(=O)c1ccc(CN(c2ccccc2OC)S(=O)(=O)c2cccs2)o1,7.89% (inactive),71.6
CCOC(=O)c1ccc(NNC(C)=O)c([N+](=O)[O-])c1,-68.4% (inactive),62.3
O=C(NNc1cc(Cl)ccc1Cl)c1cccnc1Cl,11.1% (inactive),114
Cc1ccc(OCCCn2c(=O)oc3ccccc32)cc1,-26.7% (inactive),84.1
Cc1ccc(S(=O)(=O)c2ccc(Oc3ccccc3)cc2)cc1,-87.1% (inactive),116
O=C(COC(=O)c1ccccn1)Nc1cccc2ccccc12,-83.3% (inactive),96
Cc1ccc(O/C=C2\OC(=O)c3ccccc32)cc1,81.2% (active),93
Cc1ccc(SCC(=O)Nc2ccc3c(c2)OCCO3)cc1,20.6% (inactive),137
O=[N+]([O-])c1ccccc1NCc1ccccc1Cl,33.3% (inactive),123
Cc1nnc(SCC(=O)N2CCN(c3ccccc3)CC2)n1-c1ccccc1,-41% (inactive),117
CCn1c(SCc2ccccc2)nc2c(c1=O)SCC2,48.6% (inactive),108

SMILES,inhibition,normalized cell count [%]
Cc1ccc(Cl)c(NC(=O)CN2CCN(C=O)CC2)c1,-71.4% (inactive),117
C/C(Cn1nnc2ccccc21)=N\OC(=O)c1cc(F)c(F)cc1Cl,-55% (inactive),99.6
CCCCn1c(CN2CCN(CCO)CC2)nc2ccccc21,-68.6% (inactive),100
CC(Oc1ccc(Cl)cc1)C(=O)OCC(=O)Nc1ncc(Cl)cc1Cl (stereo not drawn),20% (inactive),100
CCOC(=O)c1nnn(-c2nonc2-n2cccc2)c1CN1CCOCC1,13.9% (inactive),62.1
COCn1c(COc2ccccc2)nc2ccccc21,30% (inactive),132
Cc1nc(-c2ccc(NC(=O)c3cccs3)cc2)cs1,43.8% (inactive),89.3
CC(=O)c1ccc(NC(=O)C(C)NCc2ccc(Cl)cc2)cc1 (stereo not drawn),-189% (inactive),58.5
O=C(Nc1ccc(-c2ccc3nncn3n2)cc1)C1CCCCC1,-25% (inactive),193
COc1cccc2cc(S(=O)(=O)c3ccc(C)cc3)/c(=N/NS(=O)(=O)c3ccc(C)cc3)oc12,27.3% (inactive),139
COc1ccc(OC)c(Cc2nnc(CCC(=O)NC3CCCC3)o2)c1,11.1% (inactive),95.3
Cc1cccc(N2C(=O)c3cccnc3C2=O)c1,11.4% (inactive),66.7
Nc1ccc(-c2nnc(-c3ccc(-c4ccccc4)cc3)o2)cc1,46.7% (inactive),46.6
O=C1CCC(C(=O)Nc2ccc(OC(F)F)cc2)N1 (stereo not drawn),72.7% (active),73.3
COc1ccccc1CSc1nc2ccccc2[nH]1,-54.8% (inactive),124
NC(=S)N/N=C/c1ccc([N+](=O)[O-])cc1,-36.4% (inactive),109
CC(/C=N/NC(=O)c1ccncc1)=C\c1ccco1,23.1% (inactive),115
COc1ccc(NC(=O)CSc2nnc(-c3cccs3)n2Cc2ccco2)cc1OC,72.7% (active),109
CN(CC(=O)Nc1cccc2c1CCCC2)S(=O)(=O)c1ccc(Cl)cc1,38.5% (inactive),112
C=CCSc1nc2ccccc2[nH]1,81.8% (active),184
Nc1cccc(CCc2nc3ccccc3[nH]2)c1,17.2% (inactive),146
COc1ccc(Cn2nnc3c(=O)[nH]c(C4CCN(C(=O)c5ccccc5Cl)CC4)nc32)cc1,72.7% (active),34.3

# Reference: PubChem BioAssay AID1273 (Columbia University Molecular Screening Center, 2008)
